# Measurements from ChEMBL document CHEMBL3988442, “University of Dundee, Small-Polar-MMV Screening Library” (2021).
# Screen size: about 48,000 compounds; about 13,000 (27%) showed an effect of 50% or more. The list shows a part of the results.
# System: Wolbachia pipientis
# Assay: Anti-Wolbachia Cell-Based Screen
# Type: functional
# Parameters: scale not given: in the data most compounds retested in dose-response had high values
# Conditions: 5 µM
row,SMILES,Percent Effect [%]
1,CC1N(CC2CC2)C(=O)COC12CCN(C(=O)c1cscn1)CC2 (stereo not drawn),-4.225
2,N#Cc1ccc(CN2CCCC(Cn3cncn3)C2)c(F)c1 (stereo not drawn),10.83
3,CC(=O)N1CCC(C(=O)N(CC(F)F)c2cccc(Cl)c2)CC1,3.709
4,CCNC(=O)[C@@H]1C[C@@H](N)CN1Cc1ccc(-c2ccccc2C#N)o1,-0.5053
5,COCCN1C(=O)CC[C@]12CC[C@@H](NCc1cccnc1OC)CC2.O=C(O)C(F)(F)F.O=C(O)C(F)(F)F,-1.329
6,Cc1nc(COC[C@]23COC[C@H]2CN(Cc2ccoc2)C3)cs1.O=C(O)C(F)(F)F,-5.417
7,c1n[nH]cc1CCCN1CCC(OC2CCCCC2)CC1,7.391
8,COc1nc2c(cc1C(=O)N1CC[C@H](CO)[C@@H](O)C1)CCC2,9.103
9,c1ccc(-c2nc(CCNCc3ccccn3)co2)cc1,85.74
10,CC(=O)N1CCC(n2ccc(-c3cnc(N4CCOCC4)nc3)n2)CC1,94.2
11,NC(=O)CN(CC(=O)NCc1cccc(Cl)c1)C1CCCC1,3.155
12,Cc1cccc(N2CCC(NCc3cnc(C4CCC4)s3)CC2)n1,7.912
13,Cc1nn(C)cc1C(C)Nc1ncnc2sccc12 (stereo not drawn),-14.94
14,Cc1nnc(CN2CCCC2c2ccc(C(C)(C)C)cc2)o1 (stereo not drawn),-26.52
15,Cc1cc(C(=O)N2CCOC(c3ccc(Cl)c(Cl)c3)C2)[nH]n1 (stereo not drawn),-12.35
16,CN(C)C(=O)CN1C[C@H]2CCN(C(=O)c3ccccc3)CC[C@H]2S1(=O)=O,-0.2408
17,Cc1ccc(OCCC(=O)N(C)CC(=O)Nc2cc(C)on2)c(C)c1,1.593
18,CC(=O)N(CCc1ccccc1)CC(=O)Nc1ccccc1C#N,-7.598
19,Cc1ccc(CSc2nc(N)cc(NCC(=O)N3CCNCC3)n2)cc1,0.4693
20,Cn1c2ccc(F)cc2c2ncn(CCN3CCOCC3)c(=O)c21,129.5
21,O=C(NC1CC(=O)N(C2Cc3ccccc3C2)C1)c1ccsc1 (stereo not drawn),-4.544
22,CCS(=O)(=O)N1C[C@H]2CN(Cc3cccnc3)C(=O)[C@H]2C1.O=C(O)C(F)(F)F,-7.035
23,COc1cccc(CCC2CCCN(C(=O)c3cnccn3)C2)c1 (stereo not drawn),-42.01
24,CNc1nc(C(=O)N2C[C@H]3CC[C@@H]2CN(C2CCOCC2)C3)cs1,-0.4329

row,SMILES,Percent Effect [%]
1,COCc1ncc(CN(Cc2ccncc2)Cc2ccc(C)s2)cn1,12.8
2,Cc1ccnn1CCN1CCCC2(CCC(=O)N(C3CCCC3)C2)C1 (stereo not drawn),107.9
3,Cc1nn(C)c(N(C)C)c1CNCCCN(C)S(C)(=O)=O,-15.04
4,COc1cc(C(=O)N2CCCC2CC(=O)c2cnn(C)c2)ccc1F (stereo not drawn),-15.51
5,CC(C)[C@H]1CN(Cc2c[nH]cn2)C[C@@H]1NC(=O)CC1CCC1,-5.041
6,CC(C)N1CCOC(CC(=O)N2CC(c3ccncc3)C2)C1 (stereo not drawn),103.1
7,CO[C@H]1CN(C(=O)c2ccc(-c3cc[nH]n3)cc2)CC[C@H]1N,5.265
8,Cc1ccc(C(=O)N2CCc3ccc(=O)n(CCN(C)C)c3CC2)o1.O=C(O)C(F)(F)F,107.1
9,OC(CN1CCCCc2ccccc21)Cn1cccn1 (stereo not drawn),-5.145
10,COCC(=O)Nc1cnc(N2CCN(c3ccccc3)CC2)nc1,-8.386
11,COCC1CCCCN1Cc1nc(-c2ccoc2)oc1C (stereo not drawn),2.327
12,Cc1noc(C(C)N2CCc3[nH]c4ccc(Cl)cc4c3C2)n1 (stereo not drawn),55.06
13,O=C(c1cnccn1)N1CCN(c2ccnc3ccsc23)CC1,3.546
14,Cc1cnn(C2CCCN(C(=O)c3cn4cccnc4n3)C2)c1 (stereo not drawn),-8.081
15,CC[C@@H]1N(Cc2ccc(C)s2)CCC[C@]12CCC(=O)N2C.O=C(O)C(F)(F)F,100.7
16,CN(Cc1ccco1)[C@@H]1CN(C(=O)c2ccnnc2)C[C@@H]2CCCO[C@@H]21.O=C(O)C(F)(F)F,1.243
17,Cc1noc(C)c1CN1C[C@H](C)[C@]2(CCN(Cc3cccnc3)C2=O)C1.O=C(O)C(F)(F)F.O=C(O)C(F)(F)F,119.9
18,Cc1cc(CN2CCc3nn(C)c(=O)cc3C2)no1,-29.82
19,CCOc1ccccc1-c1cc(N)[nH]n1.Cl,107
20,COc1ccc(C2=CCN(C(=O)C3CCC3)CC2)cc1,121.8
21,O=C(NCC1OCCc2cn(CC3CCOCC3)nc21)c1ccsc1.O=C(O)C(F)(F)F (stereo not drawn),-9.912
22,COc1ccc(N(C)C(=O)c2cccc(S(C)(=O)=O)c2)cn1,-2.349
23,NC(=O)c1ccc(N2CCCCC2)c(NC(=O)c2ccc(F)cc2F)c1,-3.643
24,Cc1nn(C)c(Cl)c1C1CCCN1C(=O)CCNc1ncccn1 (stereo not drawn),95.62
